Laboratory results taken from PMC5540273 (PLoS ONE, 2017).

Legend:
Conditions in all cases: concentration: 1 μM, replicates: in singlicate; n = 1
STK36 = tested on: STK36
STK39 = tested on: STK39
SYK = tested on: SYK
SgK110 = tested on: SgK110
TAK1 = tested on: T1, TAK1
T1 construct: gene MAP3K7

TAOK1 = tested on: TAOK1
TAOK2 = tested on: TAOK2
TAOK3 = tested on: TAOK3
TBK1 = tested on: TBK1
TEC = tested on: TEC
TESK1 = tested on: TESK1
TGFBR1 = tested on: TGFBR1
TGFBR2 = tested on: TGFBR2
TIE1 = tested on: TIE1
TIE2 = tested on: T2, TIE2
T2 construct: gene TEK

TLK1 = tested on: TLK1
TLK2 = tested on: TLK2
TNIK = tested on: TNIK
TNK1 = tested on: TNK1
TNK2 = tested on: TNK2
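Note: KINOMEscan kinase panel screen.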

Row | Structure (SMILES) | %Inh (STK36) | %Inh (STK39) | %Inh (SYK) | %Inh (SgK110) | %Inh (TAK1) | %Inh (TAOK1) | %Inh (TAOK2) | %Inh (TAOK3) | %Inh (TBK1) | %Inh (TEC) | %Inh (TESK1) | %Inh (TGFBR1) | %Inh (TGFBR2) | %Inh (TIE1) | %Inh (TIE2) | %Inh (TLK1) | %Inh (TLK2) | %Inh (TNIK) | %Inh (TNK1) | %Inh (TNK2)
1 | Nc1ncc(-c2cccnc2)c2scc(-c3ccc4c(c3)CCN4C(=O)Cc3ccccc3)c12 [GSK683281] | 87% | 4% | 34% | 1% | 7% | 0% | 4% | 0% | 14% | 17% | 33% | 0% | 0% | 92.5% | 57% | 0% | 0% | 55% | 19% | 59%
2 | c1ccc(-c2cnc3nccnn23)cc1 [AH20685] | 0% | 0% | 26% | 0% | 0% | 0% | 0% | 0% | 0% | 0% | 0% | 0% | 0% | 0% | 0% | 0% | 0% | 0% | 9% | 0%
3 | COc1ccc(-c2coc3ccc(-c4nnc(SCc5ccc(OC)c(C(F)(F)F)c5)o4)cc23)cc1 | 29% | 0% | 0% | 4% | 0% | 0% | 0% | 0% | 11% | 18% | 0% | 6% | 25% | 0% | 0% | 17% | 0% | 3% | 9% | 8%
4 | Cc1ccc(C(=O)Nc2ccc(Nc3ccnc4cc(-c5nccs5)ccc34)cc2O)cc1.Cl [GW494702] | 35% | 0% | 5% | 15% | 0% | 0% | 0% | 0% | 0% | 0% | 15% | 40% | 0% | 16% | 5% | 0% | 0% | 36% | 46% | 96.9%
5 | COCCOCCOc1cc2ncc3c4ccc(C#N)cc4[nH]c3c2cc1OC | 22% | 0% | 5% | 0% | 88% | 0% | 12% | 0% | 89% | 0% | 18% | 0% | 0% | 0% | 0% | 0% | 0% | 87% | 0% | 9%
6 | Cl.c1ccc(-c2ccc3c(Nc4ccc5[nH]ccc5c4)ccnc3c2)nc1 [GW440138] | 0% | 0% | 0% | 0% | 0% | 0% | 0% | 0% | 12% | 0% | 23% | 53% | 4% | 0% | 0% | 1% | 0% | 58% | 24% | 4%
7 | O=C(Nc1n[nH]c2nc(-c3ccc(O)cc3)ccc12)C1CC1 [SB-710363] | 15% | 18% | 25% | 0% | 21% | 98.9% | 79% | 95.9% | 19% | 0% | 0% | 0% | 0% | 0% | 11% | 18% | 0% | 95.1% | 0% | 0%
8 | NCCCC(NC(=O)c1cc(Br)c(-c2ccnc3[nH]ccc23)s1)c1ccccc1.O=C(O)C(F)(F)F.O=C(O)C(F)(F)F (stereo not shown) [GSK1287544] | 0% | 0% | 0% | 58% | 0% | 34% | 0% | 0% | 0% | 0% | 16% | 0% | 0% | 73% | 15% | 0% | 0% | 3% | 0% | 0%
